This is one part of a sample in which hits are shown more often than they occur.
HT1080-NT tox = kills 2HG-producing HT-1080-NT fibrosarcoma cells. HT-1080-NT fibrosarcoma viability, CellTiter-Glo ATP luminescence, 48 h. Potency, µM (doses to about 46.1 µM), hits mostly cytotoxic. hit rate 1.6% among 360,000. AID 686970;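 note: NT is the 2HG producing partner of a matched IDH1 knockdown line; nearly all actives have a fitted effect of over 55% in size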
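Fibrosarcoma NT cells, 750 per well in 5% FBS RPMI, were exposed to compound for 48 hours. Viability: CellTiter-Glo luminescence.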
HT1080 IDH1KD tx = kills HT-1080 cells with IDH1 knockdown. AID 686971. hit rate 2% among 360,000. Potency, µM (series often up to 46.1 µM), actives largely listed as cytotoxic. HT-1080 IDH1 knockdown viability, ATP luminescence, 48 h
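Cytotoxicity counter-line: IDH1KD HT-1080, 48 h, CellTiter-Glo. Curves classed by r2, magnitude and activity.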
12-LOX inh = inhibitors of human 12S-lipoxygenase ALOX12. hit rate 1.1% among 580,000. AID 1671190. P18054. purified 12hLO, xylenol orange hydroperoxide absorbance. Potency, µM (top dose mostly 108 µM), usual class: inhibitors
Target sequence (P18054 whole entry, looked up): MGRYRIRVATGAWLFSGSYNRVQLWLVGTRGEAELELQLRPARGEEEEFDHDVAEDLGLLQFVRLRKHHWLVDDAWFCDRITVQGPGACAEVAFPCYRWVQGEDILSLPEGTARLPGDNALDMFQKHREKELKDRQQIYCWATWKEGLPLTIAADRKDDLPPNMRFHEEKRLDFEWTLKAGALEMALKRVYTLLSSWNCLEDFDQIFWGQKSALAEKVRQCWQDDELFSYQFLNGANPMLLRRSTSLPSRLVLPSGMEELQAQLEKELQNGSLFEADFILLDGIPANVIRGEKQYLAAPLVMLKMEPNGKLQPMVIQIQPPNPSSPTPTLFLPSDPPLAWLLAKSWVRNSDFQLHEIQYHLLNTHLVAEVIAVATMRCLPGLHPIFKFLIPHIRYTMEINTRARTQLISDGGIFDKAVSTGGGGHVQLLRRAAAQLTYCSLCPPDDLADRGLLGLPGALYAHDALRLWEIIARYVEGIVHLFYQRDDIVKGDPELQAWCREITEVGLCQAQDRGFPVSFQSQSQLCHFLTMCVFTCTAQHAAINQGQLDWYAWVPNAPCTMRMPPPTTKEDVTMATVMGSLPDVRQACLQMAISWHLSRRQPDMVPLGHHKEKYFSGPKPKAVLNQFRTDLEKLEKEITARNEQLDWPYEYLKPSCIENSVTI
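Purified human 12hLO (150 nM final) in 25 mM Hepes, 0.01% Triton X-100, pH 7.0 was preincubated 15 min at room temperature with compound. Then 40 uM arachidonic acid was added, 30 min. Hydroperoxide was read by Fe-XO absorbance ratio 573/405 nm.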
TDP1 cell CPT = growth inhibition of DT40 Tdp1-/-;hTDP1 cells with camptothecin (screen for TDP1 inhibitors). chicken DT40 Tdp1-/-;hTDP1 cells + 20 nM CPT, ATP luminescence, 48 h. Potency, µM (series often up to 46.2 µM), hits mostly inhibitors. hit rate 12% among 420,000. AID 686979; note: nearly all actives have a fitted effect of over 55% in size
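Cell growth measured by CellTiter-Glo luminescence after a minimum 48 h, 37 C compound exposure with 20 nM CPT in Tdp1-knockout DT40 cells stably expressing hTDP1, seeded 400/well; qHTS titration format.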
IL-1B inflam inh = blocks inflammasome-driven IL-1 beta release | THP-1 LPS/ATP IL-1B secretion, AlphaLISA, 16 h; hits give low values | activity change, % at 57.5 µM | hit rate 4.7% among 360,000; in the data active = activity change below about -50%; inconclusive = mostly about -30% to -49%
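THP-1 cells pretreated 1 hr with compounds (up to 57.5 uM final), then stimulated with LPS (250 ng/mL final) plus ATP (1.25 mM final); secreted IL-1B measured by AlphaLISA after 16 hr, decreased signal indicating inhibition.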
DT40 TDP1 no CPT = qHTS for Inhibitors of human tyrosyl-DNA phosphodiesterase 1 (TDP1): qHTS in cells in absence of CPT | hit rate 15% among 420,000 | Potency, µM (series often up to 46.2 µM), usual class: inhibitors | DT40 Tdp1-/- hTDP1 cells, no CPT, ATP luminescence, 48 h; note: nearly all actives have a fitted effect of over 55% in size
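Seeded 400 DT40-hTDP1 cells/well (vehicle DMSO, no 20 nM CPT); pinned compounds; ≥48 hr at 37 °C; CellTiter-Glo luminescence as viability measure.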
Each line names hits and unclear results; the compound was inactive in the other large screens. Unless noted, calls come from the whole dose curve; as a rule, active = well fitted curve in the direction sought with a large enough effect; inconclusive = small, poorly fitted or top-dose-only effect, or another doubt; inactive = no such curve, though single readings can be large; an effect the other way counts as inactive or inconclusive.

CC(=O)Nc1cccc(NC(=O)C2(c3cccs3)CCOCC2)c1	none (no result: HT1080-NT tox, HT1080 IDH1KD tx, IL-1B inflam inh)
CCN1CCN(c2sc(S(=O)(=O)CC)nc2S(=O)(=O)c2ccc(C)cc2)CC1	none
COc1ccc(-c2cnc3c(NC(C)=O)cc(-c4ccccc4OC)cn23)cc1OC	HT1080-NT tox inconclusive, HT1080 IDH1KD tx 25.9µM, 12-LOX inh inconclusive, TDP1 cell CPT 11.6µM (no result: IL-1B inflam inh)
O=C(Nc1sc2c(c1C(=O)O)CCC2)c1cccs1	none
CCCCCCN1C[C@H](O)[C@@H](n2cc(COC(=O)c3ccccc3)nn2)C[C@@H]1c1ccc(C)cc1	12-LOX inh inconclusive, TDP1 cell CPT inconclusive, DT40 TDP1 no CPT 16µM
O=C(c1ccc[nH]1)N1CCCC(n2cc(-c3nc(C4CC4)no3)nn2)C1 (stereo not given)	none (no result: HT1080-NT tox, HT1080 IDH1KD tx, TDP1 cell CPT, IL-1B inflam inh, DT40 TDP1 no CPT)
Cc1cccc(Cn2c(NCCc3ccccc3)nc3c2c(=O)[nH]c(=O)n3C)c1	none (no result: HT1080-NT tox, HT1080 IDH1KD tx, TDP1 cell CPT, IL-1B inflam inh, DT40 TDP1 no CPT)
Fc1ccc(-c2cc(-c3nc(-c4ccccc4)no3)[nH]n2)cc1	none (no result: HT1080-NT tox, HT1080 IDH1KD tx, IL-1B inflam inh)
O=C(Nc1nnc(SCc2ccc(F)cc2)s1)c1ccccn1	HT1080-NT tox inconclusive, HT1080 IDH1KD tx inconclusive, TDP1 cell CPT 2.6µM, DT40 TDP1 no CPT 5.2µM
O=S(=O)(NC1CCSc2c(F)cccc21)c1ccccc1 (stereo not given)	none (no result: HT1080-NT tox, HT1080 IDH1KD tx, TDP1 cell CPT, IL-1B inflam inh, DT40 TDP1 no CPT)
CCCCC(=O)N1CCN(C2CCN(CCC(C)C)C2=O)CC1 (stereo not given)	none (no result: HT1080-NT tox, HT1080 IDH1KD tx, TDP1 cell CPT, IL-1B inflam inh, DT40 TDP1 no CPT)
Cc1occc1C(=O)NNC(=O)COc1ccc(Br)cc1Br	none
O=c1c(-c2ccco2)nc2ccccc2n1/C=C(/c1ccc(C(F)(F)F)cc1)n1c(=O)[nH]c2ccccc21	12-LOX inh 16µM (no result: HT1080-NT tox, HT1080 IDH1KD tx, TDP1 cell CPT, IL-1B inflam inh, DT40 TDP1 no CPT)
CC(=O)N1CCCC(c2nc(C(C)C)no2)CCNC(=O)CC1 (stereo not given)	none (no result: HT1080-NT tox, HT1080 IDH1KD tx, TDP1 cell CPT, IL-1B inflam inh, DT40 TDP1 no CPT)
CC1CN(S(=O)(=O)c2cc(C(=O)NCCC3=CCCCC3)ccc2Cl)CC(C)O1 (stereo not given)	HT1080-NT tox inconclusive, TDP1 cell CPT 18µM, DT40 TDP1 no CPT 15µM
CCS(=O)(=O)N(C)c1ccc2sc(C(=O)NC)cc2c1	none (no result: HT1080-NT tox, HT1080 IDH1KD tx, TDP1 cell CPT, IL-1B inflam inh, DT40 TDP1 no CPT)
CCN(C[C@H]1N[C@@](Cc2ccccc2)(C(=O)OC)[C@H]2C(=O)N(Cc3ccccc3)C(=O)[C@@H]12)C(=O)c1ccc(F)cc1	TDP1 cell CPT 16µM, DT40 TDP1 no CPT inconclusive
c1ccc(-c2ccccc2OCCCN2CCCCC2)cc1	TDP1 cell CPT 16µM, DT40 TDP1 no CPT 15µM
COc1ccc(N2CCN(C(=O)c3ccc(C)c(Cl)c3)CC2)cc1	12-LOX inh inconclusive, TDP1 cell CPT inconclusive, DT40 TDP1 no CPT 18µM
O=[N+]([O-])c1ccccc1S(=O)(=O)NCc1cccnc1	TDP1 cell CPT 8.9µM, DT40 TDP1 no CPT 21µM
NC(c1ccccc1)c1csc(NC(=O)NCCc2ccccc2)n1 (stereo not given)	HT1080-NT tox inconclusive, HT1080 IDH1KD tx inconclusive, TDP1 cell CPT inconclusive, IL-1B inflam inh -63, DT40 TDP1 no CPT inconclusive
Cc1ccc(Sc2sc(=O)n(C)c2S(=O)(=O)c2ccc(C)cc2)cc1	TDP1 cell CPT inconclusive, DT40 TDP1 no CPT 21µM
COc1ccc(-c2cc3nc(C)c(CCC(=O)N4CCN(c5ccccc5F)CC4)c(C)n3n2)c(OC)c1	TDP1 cell CPT inconclusive, DT40 TDP1 no CPT 29µM (no result: HT1080-NT tox, HT1080 IDH1KD tx, IL-1B inflam inh)
O=C1Nc2ccccc2CC12CCCCN2Cc1ccc(C(F)(F)F)cc1 (stereo not given)	none (no result: HT1080-NT tox, HT1080 IDH1KD tx, TDP1 cell CPT, IL-1B inflam inh, DT40 TDP1 no CPT)
O=C(/C=C/c1ccccc1)c1ccc2c(c1)OCCCCO2	IL-1B inflam inh -78, DT40 TDP1 no CPT inconclusive
Cc1ccc(S(=O)(=O)NCc2ccncc2)cc1C	HT1080 IDH1KD tx 23µM, TDP1 cell CPT 2.9µM, DT40 TDP1 no CPT 1.3µM
O=C(/C=C/c1cccs1)Nc1ccc(N2CCOCC2)c(S(=O)(=O)Nc2ccccc2Cl)c1	TDP1 cell CPT inconclusive, IL-1B inflam inh inconclusive, DT40 TDP1 no CPT 23µM
CCCn1c(N)[n+](CC(=O)c2ccco2)c2ccccc21	IL-1B inflam inh -58.6
COc1ccccc1CCNC(=O)c1ccc(NC(=O)CC2SC(N3CCCC3)=NC2=O)cc1 (stereo not given)	12-LOX inh inconclusive
CN(Cc1ccsc1)C(=O)Cc1ccc(-c2ccccc2)cc1	none (no result: HT1080-NT tox, HT1080 IDH1KD tx, TDP1 cell CPT, IL-1B inflam inh, DT40 TDP1 no CPT)
Cc1nnc(N/N=C/c2c(Cl)cccc2Cl)n1N	IL-1B inflam inh -104.6
